Reference: PubChem BioAssay (NCI)
Compounds without any hit were thinned out: in the full panel of roughly 83,000, 20% have a hit.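 Note: values are percent growth. 100 is the growth of untreated cells, values between 100 and 0 indicate rising inhibition; between -100 and 0 indicates cell death.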 Values without a mark were called inactive. The source made the active and inactive calls. The calls were made as follows: active = growth percent below 10; inactive = the rest.

Experiments:
Experiment in all cases: NCI-60 one-dose screen, 48 h (100 = growth as untreated, 0 = no growth, -100 = all killed)
Settings in all cases: 10 µM unless noted
DU-145 prostate = system: DU-145 prostate
K-562 leukemia = system: K-562 leukemia
MALME-3M melanoma = system: MALME-3M melanoma
MDA-MB-231 breast = system: MDA-MB-231 breast
RXF 393 renal = system: RXF 393 renal
SF-268 CNS = system: SF-268 CNS
SF-295 CNS = system: SF-295 CNS
SF-539 CNS = system: SF-539 CNS
UACC-257 melanoma = system: UACC-257 melanoma
M14 melanoma = system: M14 melanoma
HCT-15 colon = system: HCT-15 colon
HT29 colon = system: HT29 colon
SNB-75 CNS = system: SNB-75 CNS
SNB-19 CNS = system: SNB-19 CNS
U251 CNS = system: U251 CNS
PC-3 prostate = system: PC-3 prostate
SK-MEL-5 melanoma = system: SK-MEL-5 melanoma
UACC-62 melanoma = system: UACC-62 melanoma
LOX IMVI melanoma = system: LOX IMVI melanoma
SK-MEL-28 melanoma = system: SK-MEL-28 melanoma

Row | Structure (SMILES) | growth (DU-145 prostate) | growth (K-562 leukemia) | growth (MALME-3M melanoma) | growth (MDA-MB-231 breast) | growth (RXF 393 renal) | growth (SF-268 CNS) | growth (SF-295 CNS) | growth (SF-539 CNS) | growth (UACC-257 melanoma) | growth (M14 melanoma) | growth (HCT-15 colon) | growth (HT29 colon) | growth (SNB-75 CNS) | growth (SNB-19 CNS) | growth (U251 CNS) | growth (PC-3 prostate) | growth (SK-MEL-5 melanoma) | growth (UACC-62 melanoma) | growth (LOX IMVI melanoma) | growth (SK-MEL-28 melanoma)
1 | CC1CCCN(CCCCCOc2ccc3oc4ccc(Cl)cc4c(=O)c3c2)C1 (stereo not given) | 84.7% | 16.8% | 52% | 62.3% | 72% | 81.2% | 83.1% | 66.6% | -17.9% (active) | -17.5% (active) | 2.05% (active) | 4.5% (active) | 82.5% | 86.4% | 68.2% | 79.8% | -14.3% (active) | -43.1% (active) | 10.9% | 79.9%
2 | O=C(Nc1cccc(-c2cccc(F)c2)c1)C1CCN(Cc2cccc3cccnc23)CC1 | 72% | -37.6% (active) | -50% (active) | 37.8% | 68.6% | 56.8% | 56.1% | 69.5% | -2.39% (active) | -54% (active) | 19.5% | 0.443% (active) | 53.6% | 77% | 44.4% | 51.1% | 35.2% | -44.8% (active) | 3.29% (active) | -40.2% (active)
3 | C#C[C@@]1(O)[C@@H](CO)O[C@@H](n2cc(-c3ccco3)c3c(N)ncnc32)[C@@H]1O | 67.9% | 86.1% | 59.4% | 102% | 80.9% | 83% | 76.9% | 46% | 89.3% | 69.9% | 59.3% | 28.8% | 14.6% | 94.4% | 81.8% | 49.1% | 89% | 80.2% | 65.6% | 93.2%
4 | O=C(Nc1ccc(S(=O)(=O)NC2CCCCCC2)cc1)C(c1ccccc1)S(=O)(=O)c1ccc(F)cc1 (stereo not given) | 9.51% (active) | 7.42% (active) | -4.32% (active) | 13.8% | -33.6% (active) | 24.3% | -13.8% (active) | 9.02% (active) | -24.6% (active) | 2.29% (active) | 2.74% (active) | -14.1% (active) | 3.64% (active) | 26.2% | 12.6% | 7.69% (active) | -36.4% (active) | -9.75% (active) | 5.06% (active) | 1.46% (active)
5 | O=C1C(Cl)=C(NCCCN(CCCNC2=C(Cl)C(=O)c3ccccc3C2=O)C2=C(Cl)C(=O)c3ccccc3C2=O)C(=O)c2ccccc21 | -88% (active) | 12.2% | -28.4% (active) | 38.5% | 85.3% | 74.7% | 91.4% | 88.3% | 52.6% | 11.7% | 37.1% | 12.4% | 104% | 72.9% | 37.4% | 47% | -59.1% (active) | 17.9% | 10.8% | 71.7%
6 | O=C1CC23OC(C(O)c4ccccc4N12)C1C(c2ccccc2)=NOC13 (stereo not given) | 81.9% | 16.1% | 49.8% | 52.9% | 71.5% | 64.1% | 42.3% | 50% | 89.2% | 16.1% | 29.7% | 13.9% | 33.4% | 44% | 40.2% | 50% | 31.7% | 28.2% | 37.8% | 64.1%
7 | CCOC(=O)c1c(C)nc2c(c1N)CC(=O)N2CCc1ccccc1 | 9.55% (active) | 11.7% | 49.1% | 31.8% | 27.1% | 24% | 15.6% | 13.7% | 56.6% | 18% | 17.2% | 6.02% (active) | 80.1% | 22.4% | 31.8% | 17.3% | 3.27% (active) | 32.1% | 9.25% (active) | 39.9%
8 | COc1ccc2nc(-c3ccc(OC)c(OC)c3)cc(-c3nnc(SCC(=O)Nc4ccc(C(C)=O)cc4)o3)c2c1 | 108% | 99.2% | 109% | 99.5% | 102% | 104% | 100% | 96% | 101% | 105% | 100% | 105% | 91.6% | 101% | 97.7% | 95% | 94.1% | 102% | 102% | 113%
9 | COc1cc(NC(=O)COc2cc(C)nc3ccc(OC)cc23)cc(OC)c1 | 97.8% | 79.1% | 82.8% | 80% | 94.2% | 94.5% | 96.8% | 76.1% | 82% | 94.8% | 90.9% | 91.7% | 77.3% | 91.4% | 91% | 81.9% | 76% | 74.4% | 85.8% | 102%
10 | Cc1nccc2c3ccc(OCc4cn(-c5ccc(Br)cc5)nn4)cc3n(CC(C)C)c12 | 76% | 14.8% | 51.1% | 46.9% | 46.1% | 68.4% | 40% | 61.4% | 27.3% | 42.6% | 36.4% | 4.32% (active) | 89.5% | 59.6% | 36.9% | 30.7% | 13.1% | 38.4% | 52.2% | 67.2%
11 | Cc1cccc(C)c1NCc1nnc(-c2ccc(O)cc2)o1 | 110% | 126% | 101% | 103% | 108% | 101% | 96.5% | 97.8% | 111% | 98.5% | 97.7% | 106% | 77.8% | 108% | 105% | 95.1% | 101% | 100% | 96.8% | 102%
12 | O=c1cc(/C=N\Nc2nc(-c3ccc(Cl)cc3Cl)cs2)c2cc(Cl)ccc2o1 | 102% | 84.1% | 116% | 82.8% | 114% | 101% | 95.2% | 94.3% | 99.2% | 91.4% | 90.7% | 99.3% | 80.6% | 106% | 101% | 80.1% | 86.3% | 80.6% | 89.8% | 90.6%
13 | Oc1ccccc1-c1nc2c3ccccc3c3ccccc3c2o1 | 104% | 88.1% | 91.9% | 81.7% | 109% | 89.8% | 115% | 105% | 101% | 103% | 92.1% | 106% | 89.7% | 95.7% | 82% | 77.8% | 98.6% | 88.4% | 90.6% | 117%
14 | COC1=CC2C=C(C3N(c4ccccc4)NC(=O)[C@@H]4CCCN34)C(=O)NC2C=C1 (stereo not given in full) | 112% | 93.3% | 113% | 111% | 116% | 99.8% | 103% | 109% | 108% | 101% | 101% | 102% | 85% | 104% | 110% | 102% | 102% | 104% | 92.8% | 108%
15 | COC(=O)c1cc2c3c(cc(O)c2[nH]1)N(C(=O)C1Cc2cc(OC)c(OC)c(OC)c2N1)CC3CCl (stereo not given) | -99.1% (active) | 1.56% (active) | -58.1% (active) | -41.3% (active) | -99.4% (active) | -5.75% (active) | -40.6% (active) | -74.7% (active) | -72.3% (active) | -25.1% (active) | 1.13% (active) | -7.58% (active) | -32.9% (active) | -52% (active) | -54.9% (active) | -17.1% (active) | -94.6% (active) | -61% (active) | -94.2% (active) | -6.29% (active)
